{"source": "PubChem BioAssay AID2283364", "about": "(EPA ToxCast)", "note": "Inconclusive results are not listed. Activity calls are given as the source filed them. How the source made its calls: active means hit-call score of the fitted dose curve at least 0.9, where 1 is the maximum; inconclusive means response in the unintended direction; inactive means score below 0.9."}
{"target": "human FK-506 Binding Protein (FKBP12), FKBP1A (gene 2280) (UniProt P62942)", "sequence (P62942 whole entry, looked up)": "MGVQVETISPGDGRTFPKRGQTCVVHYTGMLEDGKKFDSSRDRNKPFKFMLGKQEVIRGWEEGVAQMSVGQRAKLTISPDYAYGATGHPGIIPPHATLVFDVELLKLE", "test": "NVS_OR_hFKBP12: NovaScreen (NVS) Nuclear Receptor Binding Assay for human FK-506 Binding Protein (FKBP12)", "procedure": "NVS_OR_hFKBP12 is a biochemical, single-readout assay that uses extracted gene-proteins from E. coli in a cell-free assay. Measurements were taken 0.75 hour after chemical dosing in a 48-well plate.NVS_OR_hFKBP12 is one of one assay component(s) measured or calculated from the NVS_OR_hFKBP12 assay. It is designed to make measurements of radioligand binding, a form of binding reporter, as detected with scintillation counting signals by Filter-based radiodetection technology.Data from the assay component NVS_OR_hFKBP12 was analyzed into 1 assay endpoint. This assay endpoint, NVS_OR_hFKBP12, was analyzed in the positive analysis fitting direction relative to DMSO as the negative control and baseline of activity. Using a type of binding reporter, loss-of-signal activity can be used to understand changes in the binding as they relate to the gene FKBP1A. Furthermore, this assay endpoint can be referred to as a primary readout, because the performed assay has only produced 1 assay endpoint. To generalize the intended target to other relatable targets, this assay endpoint is annotated to the misc protein intended target family, where the subfamily is chaperone.\nBinding assays used specific radioligands (tritiated, iodinated) with non-radioactive competitive displacement ligands in agonist or antagonist protocols (as indicated) and various reference compounds and inhibitors to titrate specific binding to receptors and transporters. Most enzyme assays (CYPs, kinases, phosphatases, proteases, HDACs) used recombinant protein and specific substrates (fluorescence mostly, some colorimetric and radioactive) and inhibitors, followed by a biochemical separation of substrate and product. All assays for the biochemical HTS were initially run in duplicate at a single concentration (10 uM for CYP450 assays and 25 uM for all others). Assay-chemical combinations meeting a pre-defined threshold (e.g., 30% inhibition and other criteria defined below) were then run in singleton concentration-response format with maximum concentration of 20 uM for CYPs and 50 uM for all others. Each assay was run with positive and negative controls, and concurrent controls on every plate. The follow-up (secondary) screen tested active chemical-pairs in concentration series, as well as a few additional assays not tested in the primary screen, some selected negative inactives, and several cases re-run in the concentration series for confirmatory purposes."}
{"smiles": "CC[C@H](C)[C@H]1O[C@]2(C=C[C@@H]1C)C[C@@H]1C[C@@H](C/C=C(\\C)[C@@H](O[C@H]3C[C@H](OC)[C@@H](O[C@H]4C[C@H](OC)[C@@H](O)[C@H](C)O4)[C@H](C)O3)[C@@H](C)/C=C/C=C3\\CO[C@@H]4[C@H](O)C(C)=C[C@@H](C(=O)O1)[C@]34O)O2", "note": "(tested in a mixture with another compound)", "outcome": "inactive"}
{"smiles": "COP(=S)(OC)SCn1nnc2ccccc2c1=O", "outcome": "inactive"}
{"smiles": "CO/N=C(/C1=NOCCO1)c1ccccc1Oc1ncnc(Oc2ccccc2Cl)c1F", "outcome": "inactive"}
{"smiles": "Cc1ccn2nc(S(=O)(=O)Nc3c(F)cccc3F)nc2n1", "outcome": "inactive"}
{"smiles": "Cc1cc(C)nc(NC(=O)NS(=O)(=O)c2ccccc2C(=O)OC2COC2)n1", "outcome": "inactive"}
{"smiles": "O=C(O)c1nc(Cl)ccc1Cl", "outcome": "inactive"}
{"smiles": "c1ccc(-c2ccccc2)cc1", "outcome": "inactive"}
{"smiles": "CNC(=O)Oc1ccccc1OC(C)C", "outcome": "inactive"}
{"smiles": "COC(=O)C=C(C)OP(=O)(OC)OC", "outcome": "inactive"}
